{"source": "PubChem BioAssay AID540356", "about": "(Broad Institute, 2011)", "note": "Hit rate of the full screen: of about 2,500 compounds, about 360 (14%) were called active. These entries were drawn from the full list. Values without a mark were called inactive.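 The calls were made as follows: active = signal-lowering compounds whose fitted half-maximal concentration AC50 is no higher than ten times their top tested concentration; inconclusive = flat curve with 30 to 70% inhibition, or poor fit; inactive = flat within 30%, signal increase, or AC50 above limit.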"}
{"assay": "HRP/luminol detection interference without ALR, dose response, artefact control for ALR inhibitor project, biochemical, luminescence, no ALR or DTT, cherry-pick (AID 540356);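 as to activity change, negative = inhibition: 0% = median of neutral control wells and -100% = median of quercitin 100 µM wells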", "settings": "HRP/H2O2 luminol luminescence counterscreen; series mostly up to 10 µM; activity change, negative = inhibition: at the top concentration", "units": {"activity change, negative = inhibition": "%"}}
{"smiles": "COc1cc(OC)cc(C(=O)Nc2ccc(S(=O)(=O)Nc3cc(C)nc(C)n3)cc2)c1", "activity change, negative = inhibition": -13.2}
{"smiles": "COc1ccc(/C=N/NC(=O)c2ccncc2)cc1CN1CCN(c2ccc(F)cc2)CC1", "activity change, negative = inhibition": -3.54}
{"smiles": "O=C(N/N=C/c1cccc(O)c1)N/N=C/c1cccc(O)c1", "activity change, negative = inhibition": -15}
{"smiles": "Cc1cc(C)nc(NN2C(=O)/C(=C/c3ccc(O)cc3)SC2=S)n1", "activity change, negative = inhibition": -1.81}
{"smiles": "CCN(CCNS(=O)(=O)c1ccc2[nH]c(=O)sc2c1)c1ccccc1", "activity change, negative = inhibition": -0.959}
{"smiles": "Cc1ccc(N2CCN(C(=O)CNS(=O)(=O)c3ccc(Br)s3)CC2C)cc1", "note": "(stereo not given)", "activity change, negative = inhibition": -2.85}
{"smiles": "c1ccc2c(-c3csc(-c4ccncc4)n3)c[nH]c2c1", "activity change, negative = inhibition": -10.2}
{"smiles": "COc1ccc(N2C(=O)CSC2c2ccncc2)cc1", "note": "(stereo not given)", "activity change, negative = inhibition": -0.02}
{"smiles": "Cc1c(Br)c(=O)oc2c(Br)c(O)c(O)cc12", "AC50": "7.79 µM (active)"}
{"smiles": "CN(C)c1ccc(NC(=O)CCn2c(=S)oc3ccccc32)cc1", "activity change, negative = inhibition": -3.01}
{"smiles": "O=C1CCC(=O)N1CNc1ccc(Oc2ccccc2)cc1", "activity change, negative = inhibition": 0.862}
{"smiles": "Cc1c(Cl)c(-c2n[nH]c(=S)n2-c2ccccc2)nn1C", "activity change, negative = inhibition": -3.37}
{"smiles": "COc1cc(/C=C/c2ccc(O)cc2)cc(OC)c1", "activity change, negative = inhibition": -7.17}
{"smiles": "COc1cc(/C=N/NC(=O)c2ccc(CSc3nncn3C)cc2)cc(OC)c1O", "activity change, negative = inhibition": -11}
{"smiles": "Oc1ccc(C2CNCCc3c2cc(O)c(O)c3Cl)cc1", "note": "(stereo not given)", "AC50": "5.92 µM (active)"}
{"smiles": "CC(C)c1ccc(NC2CCCN(C(=O)CCCn3cncn3)C2)cc1", "note": "(stereo not given)", "activity change, negative = inhibition": -0.691}
{"smiles": "O=S(=O)(c1ccc2ccccc2c1)N1CCN=C1SCc1cccnc1", "activity change, negative = inhibition": -0.468}
{"smiles": "Cc1ccc(NC2CCCN(C(=O)c3cc4ncccn4n3)C2)cc1C", "note": "(stereo not given)", "activity change, negative = inhibition": -0.727}
{"smiles": "COc1ccc(O)c(-c2cc(-c3ccccc3[N+](=O)[O-])[nH]n2)c1", "activity change, negative = inhibition": -1.04}
{"smiles": "Cc1cccc(N/N=C/c2ccncc2)c1", "AC50": "2.61 µM (active)"}
{"smiles": "Cc1ccc(S(=O)(=O)Nc2ccc(N(C)C)cc2)cc1", "activity change, negative = inhibition": 0.687}
{"smiles": "Cc1ccc(NC(=O)CN(c2ccc3c(c2)OCO3)S(=O)(=O)c2c(C)n[nH]c2C)cc1", "activity change, negative = inhibition": -1.61}
{"smiles": "Cc1cc(O)c(Sc2ncn[nH]2)cc1NS(=O)(=O)c1ccc(Cl)cc1", "activity change, negative = inhibition": -11.3}
{"smiles": "O=C(NC1CCCCC1)N1CCN(c2ccc(Cl)cc2)CC1", "activity change, negative = inhibition": -0.46}
{"smiles": "O=C(NCC(=O)N1CCN(c2ccccc2O)CC1)c1cccs1", "activity change, negative = inhibition": 6.02}
{"smiles": "CC(C)c1ccc(NC2CCCN(C(=O)C3=NN(C)C(=O)CC3)C2)cc1", "note": "(stereo not given)", "activity change, negative = inhibition": -5.77}
{"smiles": "COc1ccc(N=C2C(=O)Nc3ccccc32)cc1", "activity change, negative = inhibition": -1.56}
{"smiles": "CC(C)Cc1nc2ccc(N)cc2[nH]1", "activity change, negative = inhibition": -7.18}
{"smiles": "O=C(NCC(c1cccnc1)N1CCN(c2ccc(F)cc2)CC1)c1ccco1", "note": "(stereo not given)", "activity change, negative = inhibition": -1.53}
{"smiles": "COc1ccc(NC2c3ccccc3C(=O)N2c2cccnc2)cc1Cl", "note": "(stereo not given)", "activity change, negative = inhibition": -3.2}
{"smiles": "S=c1nc(-c2cccc(Cl)c2)[nH][nH]1", "activity change, negative = inhibition": -9.58}
{"smiles": "Cc1ccc(NNC(=O)c2ccno2)cc1C", "AC50": "0.635 µM (active)"}
{"smiles": "O=C(NCC(c1ccco1)N1CCc2ccccc21)c1ccccc1F", "note": "(stereo not given)", "activity change, negative = inhibition": 0.891}
{"smiles": "CN(C)c1cccc(C(=O)NCc2ccccc2)c1", "activity change, negative = inhibition": 2.16}
{"smiles": "Cc1cc(C(=O)NNc2ccccc2F)no1", "AC50": "8.51 µM (active)"}
{"smiles": "COc1cc(/C=C2\\SC(=Nc3ccccc3OC)NC2=O)ccc1O", "activity change, negative = inhibition": -10.1}
{"smiles": "CCN(CC)c1ccc(C(=O)N/N=C(\\C)c2ccc(O)cc2)cc1", "activity change, negative = inhibition": -5.31}
{"smiles": "O=C(C1CCCC1)N1CCCC(Nc2ccccc2)C1", "note": "(stereo not given)", "activity change, negative = inhibition": -1.5}
{"smiles": "CCN(CCNC(=O)C1CCN(S(=O)(=O)c2cccc3nsnc23)CC1)c1ccccc1", "activity change, negative = inhibition": -0.842}
{"smiles": "COc1cc(OC)cc(-c2cn[nH]c2N)c1", "activity change, negative = inhibition": 0.221}
